E coli RNAP – inhibitors of Escherichia coli RNA polymerase. E. coli RNA polymerase, fluorescence transcription assay. inhibition, %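 (tested at 10 µM)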. 62,000 tested, 0.2% active; in the data active = inhibition above about 20%;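 note: 0% = enzyme without compound and 100% = no enzyme blank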
Cav3 T inh – human Cav3.2 channel inhibition, primary screen. O95180. Cav3.2-expressing cells, Fluo-4 calcium fluorescence FDSS; stronger effect = lower value. B-score at 10 µM. 100,000 tested, 4% active. AID 449739;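 active = single-dose well whose peak fluorescence ratio is a statistical outlier from its plate by either plate-standardised score or position-corrected B-score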
CD11b adhes enh – enhancers of human CD11b/CD18 binding to fibrinogen; P05107+P11215; K562 CD11b/CD18 adhesion to fibrinogen, ATPlite luminescence; activation, % at 10 µM; 93,000 tested, 0.07% active; AID 1499;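 active = 10 µM primary screen giving 50% or more activity, confirmed by 40% or more on retest at that dose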
PTK2B oligo ant – antagonists of human Pyk2 oligomerization | Q14289 | Q293 cells, Pyk2 FERM NanoBiT luminescence; stronger effect = lower value | z-score (the deposit names both 25 µM and 10 µM) | 99,000 tested, 0.83% active | AID 1347419;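 active = Z-score of -3 or lower, scaled per plate to the spread of control and sample wells; inactive = z-score above -3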;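 note: negative z-score means lost luminescence so less FERM oligomerization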
Target sequence (Q14289 whole entry, looked up): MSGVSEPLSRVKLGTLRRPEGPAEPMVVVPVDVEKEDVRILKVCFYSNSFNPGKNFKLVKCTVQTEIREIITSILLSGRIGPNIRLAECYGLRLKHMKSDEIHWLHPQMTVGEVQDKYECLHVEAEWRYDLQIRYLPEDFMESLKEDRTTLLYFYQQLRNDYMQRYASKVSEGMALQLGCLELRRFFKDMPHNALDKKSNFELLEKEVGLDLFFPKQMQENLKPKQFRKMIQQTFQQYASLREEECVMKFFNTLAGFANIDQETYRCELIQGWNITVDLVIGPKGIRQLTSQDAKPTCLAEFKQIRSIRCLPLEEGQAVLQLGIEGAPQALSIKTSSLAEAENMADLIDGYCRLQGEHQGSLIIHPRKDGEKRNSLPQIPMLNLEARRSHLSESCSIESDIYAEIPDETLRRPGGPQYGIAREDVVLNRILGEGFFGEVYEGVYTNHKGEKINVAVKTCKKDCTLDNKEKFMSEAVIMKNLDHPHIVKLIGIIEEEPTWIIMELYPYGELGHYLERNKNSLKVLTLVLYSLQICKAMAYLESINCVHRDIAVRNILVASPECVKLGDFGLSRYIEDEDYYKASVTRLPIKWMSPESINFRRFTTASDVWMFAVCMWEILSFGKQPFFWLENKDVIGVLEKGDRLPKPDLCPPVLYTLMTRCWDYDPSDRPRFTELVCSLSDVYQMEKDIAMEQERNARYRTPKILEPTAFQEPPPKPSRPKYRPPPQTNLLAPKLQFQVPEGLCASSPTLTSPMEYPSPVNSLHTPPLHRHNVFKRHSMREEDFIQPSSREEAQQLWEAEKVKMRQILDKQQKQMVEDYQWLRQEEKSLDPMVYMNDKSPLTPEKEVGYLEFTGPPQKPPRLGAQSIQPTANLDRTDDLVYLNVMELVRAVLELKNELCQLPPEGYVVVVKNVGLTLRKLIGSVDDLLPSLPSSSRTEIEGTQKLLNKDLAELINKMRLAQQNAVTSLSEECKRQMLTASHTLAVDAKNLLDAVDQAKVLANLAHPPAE
Mac1 fbg inh – CD11b/CD18-fibrinogen binding inhibition; P05107+P11215; K562 CD11b/CD18 adhesion to fibrinogen, ATPlite luminescence; Mn2+ added to activate the integrin; inhibition, % at 10 µM; 93,000 tested, 0.54% active; AID 1497;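 active = primary inhibition of 50% or more at 10 µM, then 40% or more on retest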
Numbers without * were called inactive; ! = not confirmed by another sample. This is a sample that favours compounds with a hit; in the whole collection about 4.2% have one here.

Screening O=C(COC(=O)CCCN1C(=O)c2cccc3cccc(c23)C1=O)Nc1cccc(C(F)(F)F)c1 returned PTK2B oligo ant 1.1.
For Cc1cccc(N2CCN(C(=O)C(Cc3ccccc3)n3cccc3)CC2)c1C (configuration not stated) the results were Cav3 T inh -4.7*, CD11b adhes enh 6 and Mac1 fbg inh 20.
Screening CC(CNC(=O)c1cc(Cl)ccc1[N+](=O)[O-])NC(=O)c1cc(Cl)ccc1[N+](=O)[O-] (configuration not stated) returned Cav3 T inh -0.4 and PTK2B oligo ant 0.64.
For Cc1ccc(NS(=O)(=O)c2ccc(NC(=O)c3cccs3)cc2)cc1 the results were Cav3 T inh -0.39 and PTK2B oligo ant -0.35.
Screening Cc1ccc(NC(=O)CSc2nnc(Cc3cccn3C)n2-c2ccc(F)cc2)cc1 returned E coli RNAP 4, Cav3 T inh -3.9*, CD11b adhes enh -4 and Mac1 fbg inh 5.
CCC(=O)N1CCC2(CC1)Oc1ccc(F)cc1C(=O)C21CC(c2ccccc2)=NO1 (configuration not stated) was read as Cav3 T inh -0.19.
For Cc1occc1-c1nnc(SCC(=O)Nc2nccs2)n1CCc1ccccc1 the results were E coli RNAP 6, Cav3 T inh -3, CD11b adhes enh 7 and Mac1 fbg inh 3.
CC(C)CC(C(=O)NCC1CCCO1)N(C(=O)Cn1nnc(-c2ccc(F)cc2)n1)c1cccc(C(F)(F)F)c1 (configuration not stated) was read as Cav3 T inh -5 and PTK2B oligo ant -0.43.
O=S(=O)(c1cccc(NC(=S)Nc2ccc(Br)cc2Cl)c1)N1CCOCC1 was read as Cav3 T inh -1.9, CD11b adhes enh -13, PTK2B oligo ant 0.73 and Mac1 fbg inh 38.
For Cc1ccc(N=Cc2cc3c(cc2O)OC(N)=C(C#N)C3c2ccccc2)cc1 (configuration not stated) the results were CD11b adhes enh 59 and Mac1 fbg inh -1.
`Clc1ccc(OCc2nnc(SCc3nc4ccccc4[nH]3)n2Cc2ccco2)cc1` gave E coli RNAP 9, Cav3 T inh -8.5*, CD11b adhes enh -1, PTK2B oligo ant 0.85 and Mac1 fbg inh 31.
Screening COc1ccc(Cl)cc1C(=O)Nc1ccccc1N1CCN(C(=O)C(C)C)CC1 returned E coli RNAP 15, Cav3 T inh -4.2*, CD11b adhes enh 8, PTK2B oligo ant 0.85 and Mac1 fbg inh 10.
Cc1nc2ccc(Nc3nc4cc(S(=O)(=O)N5CCOCC5)ccc4o3)cc2s1 was read as E coli RNAP 6, Cav3 T inh -0.092, CD11b adhes enh 4, PTK2B oligo ant -1.5 and Mac1 fbg inh 2.
CC1=C(C(=O)OCc2ccccc2)C(c2ccccc2OS(=O)(=O)c2ccc(C)cc2)NC(=O)N1CCCC(=O)O (configuration not stated) was read as Cav3 T inh -1.1.
Cc1ccc(NC(=S)NNC(=O)C2CC2c2ccc(C)cc2)cc1 (configuration not stated) was read as Cav3 T inh -6.7* and PTK2B oligo ant 1.6.
`Cc1nonc1NC(=O)CSc1nnc(-c2ccoc2C)n1-c1cccc(Cl)c1` gave Cav3 T inh -4.4* and PTK2B oligo ant -0.27.
CCOc1ccc(NC(=O)CSc2nnc(Cc3cccn3C)n2-c2ccc(OC)cc2)cc1 was read as E coli RNAP 2, Cav3 T inh -2.8, CD11b adhes enh 2, PTK2B oligo ant -0.42 and Mac1 fbg inh -2.
For Clc1ccc(Cn2c(-c3cccnc3Cl)nc3ccccc32)cc1 the results were Cav3 T inh -4 and PTK2B oligo ant -2.2.
`O=C1CC(c2ccccc2)n2nc(NS(=O)(=O)c3ccccc3)nc2N1` (configuration not stated) gave E coli RNAP -6, Cav3 T inh -1.1, CD11b adhes enh 5, PTK2B oligo ant 0.37 and Mac1 fbg inh 32.
Screening COc1cccc(C(=O)Nc2cc(C(F)(F)F)ccc2Cl)c1 returned Cav3 T inh -1.5 and PTK2B oligo ant -0.62.
Cc1nc(NC(=O)CN(C)S(=O)(=O)c2ccc(Br)cc2)sc1C was read as Cav3 T inh -5.8*, CD11b adhes enh -2, PTK2B oligo ant -1.2 and Mac1 fbg inh -28.
`O=C(CNCCC1=CCCCC1)Nc1ccc(N2CCCCCC2)cc1` gave Cav3 T inh -5.1*, CD11b adhes enh 4, PTK2B oligo ant -0.28 and Mac1 fbg inh 32.
Screening O=C(NC1CC2CCC(C1)N2C(=O)NCc1ccccc1)C1CC1 (configuration not stated) returned E coli RNAP 8, Cav3 T inh 0.93, CD11b adhes enh -6, PTK2B oligo ant -0.22 and Mac1 fbg inh 0.
Screening COc1cccc(NC(=O)CSc2nnc(-c3ccoc3C)n2-c2ccccc2)c1 returned Cav3 T inh -6.2*, CD11b adhes enh -4 and Mac1 fbg inh 0.
O=C(COC(=O)c1cccnc1Cl)Nc1nc(-c2ccccc2)cs1 was read as CD11b adhes enh 0 and Mac1 fbg inh 27.
`Cc1cc(C(=O)NNC(=S)NC(=O)/C=C/c2ccccc2Cl)n[nH]1` gave Cav3 T inh -3.2, CD11b adhes enh 1, PTK2B oligo ant -0.55 and Mac1 fbg inh 65*.
Screening CCO[C@H]1OC(C(N)=O)=C[C@@H](C2CCCCC2)[C@@H]1CCCO returned Cav3 T inh 0.66.
Screening CN(Cc1cccs1)c1ncnc2sccc12 returned E coli RNAP 8, Cav3 T inh 0.78, CD11b adhes enh -8, PTK2B oligo ant 0.41 and Mac1 fbg inh 89*.
CCCN(CCC)C(=O)CSc1nc2ccccc2c(=O)n1CC1COc2ccccc2O1 (configuration not stated) was read as Cav3 T inh -5.9* and PTK2B oligo ant -1.8.
Screening O=c1c2ccccc2nc(SCc2cccc(F)c2)n1Cc1ccco1 returned E coli RNAP 2, Cav3 T inh -3.4 and PTK2B oligo ant -0.33.
For CC(=O)c1ccc(NC(=O)CSc2nnc(Cc3cccn3C)n2-c2ccc(F)cc2)cc1 the results were E coli RNAP 5, Cav3 T inh 1.3, CD11b adhes enh 3 and Mac1 fbg inh 0.
For N#Cc1c(NC(=O)CSc2n[nH]c(Cc3ccccc3)n2)oc(-c2ccccc2)c1-c1ccccc1 the results were E coli RNAP 11, Cav3 T inh -6.4*, CD11b adhes enh -11, PTK2B oligo ant -2.2 and Mac1 fbg inh 86.
For CSc1ncc(Cl)c(C(=O)C(C#N)c2nc3c(C)cc(C)cc3c(=O)[nH]2)n1 (configuration not stated) the results were E coli RNAP -1, Cav3 T inh -7* and PTK2B oligo ant -3*.
Screening CCCc1nnc(NC(=O)COC(=O)c2cc(C)nc3ccccc23)s1 returned Cav3 T inh -4.3, CD11b adhes enh -3, PTK2B oligo ant -1.9 and Mac1 fbg inh -1.

Bioassay records: PubChem, several laboratories
